Results: PubChem BioAssay AID1159580 (chemical genetic matrix, 2015)
In all, about 5,500 compounds went through this assay and about 2,000 (36%) were called active. Inconclusive results (about 18%) are left out. Rule as the data show it: active = normalized growth mostly below about 0.91 (no sharp cut-off); inconclusive = no clear call, values can overlap the other calls; inactive = mostly above about 0.92. Some of the results follow.

Assay: chemical genetic growth profiling, strain panel (AID 1159580);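 also: tested at 20 µM; growth read once vehicle control cultures reached saturation at 30 °C; 1 = growth at the plate median or of vehicle wells; lower values mean less growth of the strain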
Conditions: S. cerevisiae deletion strains, growth OD
[1] = locus YJR075W, strain HOC1, stronger effect = lower value
[2] = locus YMR307W, strain GAS1, stronger effect = lower value
[3] = locus YNL322C, strain KRE1, stronger effect = lower value

Measured: normalized growth

COC(=O)C(O)[C@H]1C(C)(C)[C@@H](OC(C)=O)[C@@H]2CC3=C4CC(=O)O[C@@H](c5ccoc5)[C@]4(C)CCC3[C@@]1(C)C2=O (stereo not given in full)
inactive: locus YBR021W, strain FUR4, stronger effect = lower value 0.99 | locus YBR229C, strain ROT2, stronger effect = lower value 0.996 | locus YCL029C, strain bik1, stronger effect = lower value 1.02 | locus YDL035C, strain GPR1, stronger effect = lower value 0.994 | locus YDL074C, strain BRE1, stronger effect = lower value 0.941 | locus YDL101C, strain DUN1, stronger effect = lower value 1.01 | locus YDL185W, strain tfp1, stronger effect = lower value 1.01 | locus YDL192W, strain arf1, stronger effect = lower value 0.986 | locus YDR101C, strain arx1, stronger effect = lower value 1.01 | locus YDR162C, strain NBP2, stronger effect = lower value 0.963 | locus YDR318W, strain mcm21, stronger effect = lower value 0.989 | locus YDR388W, stronger effect = lower value 1 | locus YDR502C, strain sam2, stronger effect = lower value 1 | locus YER110C, stronger effect = lower value 1 | locus YER155C, strain BEM2, stronger effect = lower value 1.01 | locus YER167W, strain BCK2, stronger effect = lower value 0.986 | locus YGL078C, strain dbp3, stronger effect = lower value 1.01 | locus YGL086W, strain mad1, stronger effect = lower value 0.979 | locus YGL248W, strain PDE1, stronger effect = lower value 0.992 | locus YGR135W, strain pre9, stronger effect = lower value 0.97 | locus YGR252W, strain gcn5, stronger effect = lower value 0.989 | locus YHR079C, strain IRE1 (second series), stronger effect = lower value 1 | locus YHR094C, strain hxt1, stronger effect = lower value 1 | locus YHR129C, strain ARP1, stronger effect = lower value 0.989 | locus YHR200W, strain rpn10, stronger effect = lower value 1 | locus YIL066C, strain RNR3, stronger effect = lower value 0.981 | locus YIL073C, strain SPO22, stronger effect = lower value 1 | locus YIL125W, strain kgd1, stronger effect = lower value 1.01 | locus YIR030C, strain dcg1, stronger effect = lower value 1.01 | locus YJL095W, strain BCK1, stronger effect = lower value 0.915 | locus YJL134W, strain LCB3, stronger effect = lower value 0.995 | locus YJL168C, strain set2, stronger effect = lower value 0.995 | locus YJL187C, strain SWE1 (second series), stronger effect = lower value 0.993 | locus YJR043C, strain POL32, stronger effect = lower value 1.02 | [1] 0.995 | locus YKL009W, strain mrt4, stronger effect = lower value 1.01 | locus YKL068W, stronger effect = lower value 1 | locus YKL085W, strain MDH1 (second series), stronger effect = lower value 0.995 | locus YKL085W, strain MDH1, stronger effect = lower value 0.995 | locus YKL190W, strain CNB1, stronger effect = lower value 0.998 | locus YKR001C, strain vps1, stronger effect = lower value 0.977 | locus YLR039C, strain RIC1, stronger effect = lower value 0.764 | locus YLR058C, strain SHM2, stronger effect = lower value 0.99 | locus YLR102C, strain apc9, stronger effect = lower value 0.993 | locus YLR262C, strain YPT6, stronger effect = lower value 0.805 | locus YLR268W, strain sec22, stronger effect = lower value 0.983 | locus YLR330W, strain CHS5, stronger effect = lower value 0.992 | locus YLR371W, strain rom2, stronger effect = lower value 0.982 | locus YLR418C, strain cdc73, stronger effect = lower value 0.906 | locus YML016C, strain PPZ1, stronger effect = lower value 0.994 | locus YML032C, strain rad52, stronger effect = lower value 1 | locus YML124C, strain tub3, stronger effect = lower value 1 | locus YMR078C, strain ctf18, stronger effect = lower value 0.983 | locus YMR223W, strain ubp8, stronger effect = lower value 0.99 | [2] 0.76 | locus YNL067W, strain RPL9B, stronger effect = lower value 0.991 | locus YNL233W, strain BNI4, stronger effect = lower value 0.984 | locus YNL250W, strain rad50, stronger effect = lower value 1.02 | locus YNL271C, strain bni1, stronger effect = lower value 0.998 | locus YNL298W, strain CLA4, stronger effect = lower value 1.01 | locus YNL307C, strain MCK1, stronger effect = lower value 0.991 | [3] 1 | locus YNR052C, strain pop2, stronger effect = lower value 0.99 | locus YOL012C, strain htz1 0.744 | locus YOL147C, strain pex11, stronger effect = lower value 1 | locus YOR061W, strain CKA2, stronger effect = lower value 0.997 | locus YOR069W, strain VPS5, stronger effect = lower value 0.996 | locus YOR136W, strain idh2, stronger effect = lower value 1.01 | locus YOR144C, strain elg1, stronger effect = lower value 1 | locus YOR184W, strain ser1, stronger effect = lower value 0.965 | locus YOR316C, strain cot1, stronger effect = lower value 1.01 | locus YPL055C, strain LGE1, stronger effect = lower value 1.01 | locus YPR119W, strain clb2, stronger effect = lower value 1 | locus YPR141C, strain kar3, stronger effect = lower value 0.992 | locus YPR163C, strain tif3, stronger effect = lower value 1 | locus YPR167C, strain met16, stronger effect = lower value 1 | strain wtn01, stronger effect = lower value 0.995

CC(=O)NC1C(O)OC(COS(=O)(=O)O)C(OC2OC(C(=O)O)C(OC3OC(CO)C(OC4OC(C(=O)O)C(O)C(O)C4OS(=O)(=O)O)C(OS(=O)(=O)O)C3NS(=O)(=O)O)C(O)C2OS(=O)(=O)O)C1O (stereo not given)
inactive: locus YAL021C, strain ccr4, stronger effect = lower value 0.991 | locus YAL026C, strain drs2, stronger effect = lower value 0.974 | locus YAL030W, strain snc1, stronger effect = lower value 0.988 | locus YBL061C, strain skt5, stronger effect = lower value 0.964 | locus YBR009C, strain hhf1, stronger effect = lower value 0.989 | locus YBR023C, strain chs3, stronger effect = lower value 0.971 | locus YBR171W, strain sec66, stronger effect = lower value 0.957 | locus YBR231C, strain swc5, stronger effect = lower value 0.991 | locus YBR279W, strain paf1, stronger effect = lower value 0.981 | locus YCL011C, strain gbp2, stronger effect = lower value 0.976 | locus YCL016C, strain dcc1, stronger effect = lower value 0.971 | locus YCL061C, strain MRC1, stronger effect = lower value 0.978 | locus YCL069W, strain vba3, stronger effect = lower value 0.976 | locus YCR088W, strain abp1, stronger effect = lower value 0.974 | locus YDL005C, strain med2, stronger effect = lower value 0.978 | locus YDL040C, strain nat1, stronger effect = lower value 0.973 | locus YDR001C, strain nth1, stronger effect = lower value 0.976 | locus YDR069C, strain doa4, stronger effect = lower value 0.978 | locus YDR137W, strain rgp1, stronger effect = lower value 0.92 | locus YDR159W, strain sac3, stronger effect = lower value 0.992 | locus YDR195W, strain ref2 0.965 | locus YDR297W, strain sur2, stronger effect = lower value 0.981 | locus YDR334W, strain swr1, stronger effect = lower value 0.96 | locus YDR335W, strain msn5, stronger effect = lower value 0.978 | locus YDR392W, strain spt3, stronger effect = lower value 0.979 | locus YEL003W, strain gim4, stronger effect = lower value 0.978 | locus YEL037C, strain rad23, stronger effect = lower value 0.978 | locus YEL061C, strain CIN8 (second series), stronger effect = lower value 0.976 | locus YER015W, strain faa2, stronger effect = lower value 0.986 | locus YER016W, strain bim1, stronger effect = lower value 0.982 | locus YER111C, strain swi4, stronger effect = lower value 0.968 | locus YER155C, strain BEM2 (second series), stronger effect = lower value 0.975 | locus YFR010W, strain ubp6, stronger effect = lower value 0.968 | locus YGL167C, strain pmr1, stronger effect = lower value 0.97 | locus YGL173C, strain kem1, stronger effect = lower value 0.966 | locus YGL227W, strain vid30, stronger effect = lower value 0.975 | locus YGL240W, strain doc1, stronger effect = lower value 0.996 | locus YGL253W, strain hxk2, stronger effect = lower value 0.994 | locus YHR013C, strain ard1, stronger effect = lower value 0.947 | locus YHR027C, strain rpn1, stronger effect = lower value 0.979 | locus YHR142W, strain chs7, stronger effect = lower value 0.957 | locus YJL092W, strain hpr5, stronger effect = lower value 0.976 | locus YJL095W, strain BCK1 (second series), stronger effect = lower value 0.979 | locus YJL115W, strain asf1, stronger effect = lower value 0.967 | locus YJL129C, strain trk1, stronger effect = lower value 0.986 | locus YJL154C, strain vps35, stronger effect = lower value 0.974 | locus YJL164C, strain tpk1, stronger effect = lower value 0.979 | locus YJL166W, strain qcr8, stronger effect = lower value 0.982 | locus YJL187C, strain SWE1, stronger effect = lower value 0.978 | locus YKL160W, strain elf1, stronger effect = lower value 0.976 | locus YKR026C, strain gcn3, stronger effect = lower value 0.978 | locus YKR091W, strain srl3, stronger effect = lower value 0.984 | locus YLL001W, strain dnm1, stronger effect = lower value 0.975 | locus YLL026W, stronger effect = lower value 0.981 | locus YLL041C, strain sdh2, stronger effect = lower value 0.982 | locus YLR027C, strain aat2, stronger effect = lower value 0.982 | locus YLR221C, strain rsa3, stronger effect = lower value 0.969 | locus YLR258W, strain gsy2, stronger effect = lower value 0.986 | locus YLR262C, strain YPT6 (second series), stronger effect = lower value 0.977 | locus YLR320W, strain mms22, stronger effect = lower value 0.977 | locus YLR342W, strain FKS1, stronger effect = lower value 0.98 | locus YLR357W, strain rsc2, stronger effect = lower value 0.964 | locus YLR370C, strain arc18, stronger effect = lower value 0.966 | locus YLR384C, strain iki3, stronger effect = lower value 0.963 | locus YML120C, strain ndi1, stronger effect = lower value 0.981 | locus YMR058W, strain fet3, stronger effect = lower value 0.987 | locus YMR125W, strain sto1, stronger effect = lower value 0.981 | locus YMR129W, stronger effect = lower value 0.983 | locus YMR205C, strain PFK2, stronger effect = lower value 0.982 | locus YMR231W, strain pep5, stronger effect = lower value 0.967 | locus YNL071W, strain lat1, stronger effect = lower value 0.983 | locus YNL209W, strain ssb2, stronger effect = lower value 0.975 | locus YNL248C, strain rpa49, stronger effect = lower value 0.98 | locus YNL322C, strain KRE1 (second series), stronger effect = lower value 0.989 | locus YNR049C, strain mso1, stronger effect = lower value 0.987 | locus YOR001W, strain rrp6, stronger effect = lower value 0.97 | locus YOR070C, strain gyp1, stronger effect = lower value 0.978 | locus YOR080W, strain dia2, stronger effect = lower value 0.969 | locus YOR083W, strain WHI5, stronger effect = lower value 0.986 | locus YOR106W, strain vam3, stronger effect = lower value 0.984 | locus YOR265W, strain rbl2, stronger effect = lower value 0.972 | locus YOR270C, strain vph1, stronger effect = lower value 0.952 | locus YOR290C, strain snf2, stronger effect = lower value 0.961 | locus YPL051W, strain arl3, stronger effect = lower value 0.977 | locus YPL078C, strain atp4, stronger effect = lower value 0.97 | locus YPL106C, strain sse1, stronger effect = lower value 0.97 | locus YPL240C, strain hsp82, stronger effect = lower value 0.982

O=c1onc2n1-c1cc(Br)ccc1OC2
active: locus YNL153C, strain GIM3, stronger effect = lower value 0.763
inactive: locus YAL013W, strain DEP1, stronger effect = lower value 0.994 | locus YAL040C, strain CLN3, stronger effect = lower value 0.991 | locus YCL061C, strain MRC1 (second series), stronger effect = lower value 1.01 | locus YDR363W, strain ESC2, stronger effect = lower value 0.995 | locus YER002W, strain NOP16, stronger effect = lower value 1 | locus YGR078C, strain PAC10, stronger effect = lower value 0.952 | [1] 1 | locus YMR263W, strain SAP30, stronger effect = lower value 1.01 | [2] 0.989 | locus YNL175C, strain NOP13, stronger effect = lower value 1 | locus YNL197C, strain WHI3, stronger effect = lower value 1.02 | locus YNL224C, strain SQS1, stronger effect = lower value 1 | [3] 0.998 | locus YOR083W, strain WHI5 (second series), stronger effect = lower value 0.882 | locus YPL241C, strain CIN2, stronger effect = lower value 1
